In the supplement of paper PMC4466140:

The binders below were run against AgAbp1 (assay: SPOT peptide array binding signal intensity (averaged, normalized) (arbitrary units (background-subtracted, floor 0; scale differs between SH3 domains)); higher = stronger binding of the SH3 domain to the peptide).
Method in brief: (§1)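 Cellulose membranes carried synthetic 15-mer peptides with cysteines swapped for serines. These were incubated overnight at 4°C with 10 μg/ml of GST-fused SH3 domains from four yeast species in TBS-based blocking buffer. Binding signal, detected with anti-GST antibody and quantified in Genespotter, is the normalized, background-subtracted spot intensity averaged over replicates, in arbitrary units specific to each domain.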

Binder	SPOT peptide array binding signal intensity
LEFRAILFIPKRAPF	9

These binders were tested against AgBbc1 in the same assay as above.
Method in brief: as §1

Binder	SPOT peptide array binding signal intensity
LEFRAILFIPKRAPF	11.8

The binders below were run against AgBem1-D1 in the same assay as above.
Method in brief: as §1

Binder	SPOT peptide array binding signal intensity
LEFRAILFIPKRAPF	198

What follows are binders tested against AgBzz1-D1 in the same assay as above.
Method in brief: as §1

Binder	SPOT peptide array binding signal intensity
LEFRAILFIPKRAPF	30.5

The binders below were run against AgBzz1-D2 in the same assay as above.
Method in brief: as §1

Binder	SPOT peptide array binding signal intensity
LEFRAILFIPKRAPF	37

The binders below were run against AgCyk3 in the same assay as above.
Method in brief: as §1

Binder	SPOT peptide array binding signal intensity
LEFRAILFIPKRAPF	4

Each binder was assayed against AgFus1 in the same assay as above.
Method in brief: as §1

Binder	SPOT peptide array binding signal intensity
LEFRAILFIPKRAPF	2310

Each binder was assayed against AgHof1 in the same assay as above.
Method in brief: as §1

Binder	SPOT peptide array binding signal intensity
LEFRAILFIPKRAPF	52.8

These binders were tested against AgHse1 in the same assay as above.
Method in brief: as §1

Binder	SPOT peptide array binding signal intensity
LEFRAILFIPKRAPF	654

What follows are binders tested against AgLsb1 in the same assay as above.
Method in brief: as §1

Binder	SPOT peptide array binding signal intensity
LEFRAILFIPKRAPF	1.5

These binders were tested against AgLsb4 in the same assay as above.
Method in brief: as §1

Binder	SPOT peptide array binding signal intensity
LEFRAILFIPKRAPF	989

These binders were tested against AgMyo5 in the same assay as above.
Method in brief: as §1

Binder	SPOT peptide array binding signal intensity
LEFRAILFIPKRAPF	≤ 0

Each binder was assayed against AgNbp2 in the same assay as above.
Method in brief: as §1

Binder	SPOT peptide array binding signal intensity
LEFRAILFIPKRAPF	558

What follows are binders tested against AgRvs167 in the same assay as above.
Method in brief: as §1

Binder	SPOT peptide array binding signal intensity
LEFRAILFIPKRAPF	8.17

Each binder was assayed against AgSho1 in the same assay as above.
Method in brief: as §1

Binder	SPOT peptide array binding signal intensity
LEFRAILFIPKRAPF	850

The binders below were run against AgSla1-D1-D2 in the same assay as above.
Method in brief: as §1

Binder	SPOT peptide array binding signal intensity
LEFRAILFIPKRAPF	14

What follows are binders tested against AgSla1-D3 in the same assay as above.
Method in brief: as §1

Binder	SPOT peptide array binding signal intensity
LEFRAILFIPKRAPF	4.25

The binders below were run against CaAbp1-D1 in the same assay as above.
Method in brief: as §1

Binder	SPOT peptide array binding signal intensity
LEFRAILFIPKRAPF	56

These binders were tested against CaAbp1-D2 in the same assay as above.
Method in brief: as §1

Binder	SPOT peptide array binding signal intensity
LEFRAILFIPKRAPF	58

These binders were tested against CaBbc1 in the same assay as above.
Method in brief: as §1

Binder	SPOT peptide array binding signal intensity
LEFRAILFIPKRAPF	68

The binders below were run against CaBem1-D1 in the same assay as above.
Method in brief: as §1

Binder	SPOT peptide array binding signal intensity
LEFRAILFIPKRAPF	5

What follows are binders tested against CaBzz1-D1 in the same assay as above.
Method in brief: as §1

Binder	SPOT peptide array binding signal intensity
LEFRAILFIPKRAPF	212

The binders below were run against CaBzz1-D2 in the same assay as above.
Method in brief: as §1

Binder	SPOT peptide array binding signal intensity
LEFRAILFIPKRAPF	109

These binders were tested against CaCyk3 in the same assay as above.
Method in brief: as §1

Binder	SPOT peptide array binding signal intensity
LEFRAILFIPKRAPF	16.5

What follows are binders tested against CaFus1 in the same assay as above.
Method in brief: as §1

Binder	SPOT peptide array binding signal intensity
LEFRAILFIPKRAPF	5550

Each binder was assayed against CaHof1 in the same assay as above.
Method in brief: as §1

Binder	SPOT peptide array binding signal intensity
LEFRAILFIPKRAPF	6

These binders were tested against CaHse1 in the same assay as above.
Method in brief: as §1

Binder	SPOT peptide array binding signal intensity
LEFRAILFIPKRAPF	267

Each binder was assayed against CaLsb1 in the same assay as above.
Method in brief: as §1

Binder	SPOT peptide array binding signal intensity
LEFRAILFIPKRAPF	19

Each binder was assayed against CaLsb4 in the same assay as above.
Method in brief: as §1

Binder	SPOT peptide array binding signal intensity
LEFRAILFIPKRAPF	81

Each binder was assayed against CaMyo5 in the same assay as above.
Method in brief: as §1

Binder	SPOT peptide array binding signal intensity
LEFRAILFIPKRAPF	13.2

These binders were tested against CaNbp2 in the same assay as above.
Method in brief: as §1

Binder	SPOT peptide array binding signal intensity
LEFRAILFIPKRAPF	1090

Each binder was assayed against CaRvs167 in the same assay as above.
Method in brief: as §1

Binder	SPOT peptide array binding signal intensity
LEFRAILFIPKRAPF	224

What follows are binders tested against CaRvs167-3 in the same assay as above.
Method in brief: as §1

Binder	SPOT peptide array binding signal intensity
LEFRAILFIPKRAPF	268

The binders below were run against CaSho1 in the same assay as above.
Method in brief: as §1

Binder	SPOT peptide array binding signal intensity
LEFRAILFIPKRAPF	2030

These binders were tested against CaSla1-D1-D2 in the same assay as above.
Method in brief: as §1

Binder	SPOT peptide array binding signal intensity
LEFRAILFIPKRAPF	49

The binders below were run against CaSla1-D3 in the same assay as above.
Method in brief: as §1

Binder	SPOT peptide array binding signal intensity
LEFRAILFIPKRAPF	249

What follows are binders tested against ScAbp1 in the same assay as above.
Method in brief: as §1

Binder	SPOT peptide array binding signal intensity
LEFRAILFIPKRAPF	5

These binders were tested against ScBbc1 in the same assay as above.
Method in brief: as §1

Binder	SPOT peptide array binding signal intensity
LEFRAILFIPKRAPF	0.25

Each binder was assayed against ScBem1-D1 in the same assay as above.
Method in brief: as §1

Binder	SPOT peptide array binding signal intensity
LEFRAILFIPKRAPF	18

These binders were tested against ScBzz1-D1 in the same assay as above.
Method in brief: as §1

Binder	SPOT peptide array binding signal intensity
LEFRAILFIPKRAPF	25.5

Each binder was assayed against ScBzz1-D2 in the same assay as above.
Method in brief: as §1

Binder	SPOT peptide array binding signal intensity
LEFRAILFIPKRAPF	162

The binders below were run against ScCyk3 in the same assay as above.
Method in brief: as §1

Binder	SPOT peptide array binding signal intensity
LEFRAILFIPKRAPF	35

These binders were tested against ScFus1 in the same assay as above.
Method in brief: as §1

Binder	SPOT peptide array binding signal intensity
LEFRAILFIPKRAPF	3610

These binders were tested against ScHof1 in the same assay as above.
Method in brief: as §1

Binder	SPOT peptide array binding signal intensity
LEFRAILFIPKRAPF	1

Each binder was assayed against ScHse1 in the same assay as above.
Method in brief: as §1

Binder	SPOT peptide array binding signal intensity
LEFRAILFIPKRAPF	1790

These binders were tested against ScLsb1 in the same assay as above.
Method in brief: as §1

Binder	SPOT peptide array binding signal intensity
LEFRAILFIPKRAPF	2

These binders were tested against ScLsb2 in the same assay as above.
Method in brief: as §1

Binder	SPOT peptide array binding signal intensity
LEFRAILFIPKRAPF	≤ 0

These binders were tested against ScLsb3 in the same assay as above.
Method in brief: as §1

Binder	SPOT peptide array binding signal intensity
LEFRAILFIPKRAPF	164

What follows are binders tested against ScLsb4 in the same assay as above.
Method in brief: as §1

Binder	SPOT peptide array binding signal intensity
LEFRAILFIPKRAPF	11.5

What follows are binders tested against ScMyo3 in the same assay as above.
Method in brief: as §1

Binder	SPOT peptide array binding signal intensity
LEFRAILFIPKRAPF	≤ 0

The binders below were run against ScMyo5 in the same assay as above.
Method in brief: as §1

Binder	SPOT peptide array binding signal intensity
LEFRAILFIPKRAPF	4

Each binder was assayed against ScNbp2 in the same assay as above.
Method in brief: as §1

Binder	SPOT peptide array binding signal intensity
LEFRAILFIPKRAPF	593

What follows are binders tested against ScPex13 in the same assay as above.
Method in brief: as §1

Binder	SPOT peptide array binding signal intensity
LEFRAILFIPKRAPF	186

Each binder was assayed against ScRvs167 in the same assay as above.
Method in brief: as §1

Binder	SPOT peptide array binding signal intensity
LEFRAILFIPKRAPF	29.2

The binders below were run against ScSho1 in the same assay as above.
Method in brief: as §1

Binder	SPOT peptide array binding signal intensity
LEFRAILFIPKRAPF	3570

What follows are binders tested against ScSla1-D1-D2 in the same assay as above.
Method in brief: as §1

Binder	SPOT peptide array binding signal intensity
LEFRAILFIPKRAPF	37.5

The binders below were run against ScSla1-D3 in the same assay as above.
Method in brief: as §1

Binder	SPOT peptide array binding signal intensity
LEFRAILFIPKRAPF	94.5

These binders were tested against SpAbp1-D1 in the same assay as above.
Method in brief: as §1

Binder	SPOT peptide array binding signal intensity
LEFRAILFIPKRAPF	30

These binders were tested against SpBbc1 in the same assay as above.
Method in brief: as §1

Binder	SPOT peptide array binding signal intensity
LEFRAILFIPKRAPF	11.5

The binders below were run against SpBzz1-D1 in the same assay as above.
Method in brief: as §1

Binder	SPOT peptide array binding signal intensity
LEFRAILFIPKRAPF	220

Each binder was assayed against SpBzz1-D2 in the same assay as above.
Method in brief: as §1

Binder	SPOT peptide array binding signal intensity
LEFRAILFIPKRAPF	0.5

These binders were tested against SpCyk3 in the same assay as above.
Method in brief: as §1

Binder	SPOT peptide array binding signal intensity
LEFRAILFIPKRAPF	10.5

Each binder was assayed against SpHof1 in the same assay as above.
Method in brief: as §1

Binder	SPOT peptide array binding signal intensity
LEFRAILFIPKRAPF	61.5

The binders below were run against SpHof1-2 in the same assay as above.
Method in brief: as §1

Binder	SPOT peptide array binding signal intensity
LEFRAILFIPKRAPF	29.5

Each binder was assayed against SpHof1-3 in the same assay as above.
Method in brief: as §1

Binder	SPOT peptide array binding signal intensity
LEFRAILFIPKRAPF	418

Each binder was assayed against SpHse1 in the same assay as above.
Method in brief: as §1

Binder	SPOT peptide array binding signal intensity
LEFRAILFIPKRAPF	1270

The binders below were run against SpLsb1 in the same assay as above.
Method in brief: as §1

Binder	SPOT peptide array binding signal intensity
LEFRAILFIPKRAPF	≤ 0

Each binder was assayed against SpLsb4 in the same assay as above.
Method in brief: as §1

Binder	SPOT peptide array binding signal intensity
LEFRAILFIPKRAPF	10

The binders below were run against SpMyo1 in the same assay as above.
Method in brief: as §1

Binder	SPOT peptide array binding signal intensity
LEFRAILFIPKRAPF	11

Each binder was assayed against SpNbp2 in the same assay as above.
Method in brief: as §1

Binder	SPOT peptide array binding signal intensity
LEFRAILFIPKRAPF	1170

The binders below were run against SpPex13 in the same assay as above.
Method in brief: as §1

Binder	SPOT peptide array binding signal intensity
LEFRAILFIPKRAPF	127

What follows are binders tested against SpRvs167 in the same assay as above.
Method in brief: as §1

Binder	SPOT peptide array binding signal intensity
LEFRAILFIPKRAPF	17.3

The binders below were run against SpSla1-D1-D2 in the same assay as above.
Method in brief: as §1

Binder	SPOT peptide array binding signal intensity
LEFRAILFIPKRAPF	≤ 0

Each binder was assayed against SpSla1-D3 in the same assay as above.
Method in brief: as §1

Binder	SPOT peptide array binding signal intensity
LEFRAILFIPKRAPF	66.5
